From PubChem
TDP1 cell noCPT = qHTS for Inhibitors of human tyrosyl-DNA phosphodiesterase 1 (TDP1): qHTS in cells in absence of CPT; DT40 Tdp1-/- hTDP1 cells, no CPT, ATP luminescence, 48 h; Potency, µM (highest dose often 46.2 µM), for the others: top-dose activity change, negative = growth inhibition, hits mostly inhibitors; 420,000 tested, 15% active; further: nearly all actives have a fitted effect of over 55% in size
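DT40 Tdp1-/-;hTDP1 cells, no CPT (DMSO vehicle only), 400 cells/well; compounds pin-transferred; ≥48 hr, 37 °C; CellTiter-Glo 30 min RT dark, luminescence read.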
PLK1 PBD inh = PLK1 (human) polo-box domain binding inhibition | 360,000 tested, 2.8% active | P53350 | Potency, µM, inactives show max response, negative = inhibition, hits mostly inhibitors | Plk1 PBD binding of FITC phosphopeptide, fluorescence polarization; further: series mostly up to about 57 µM; nearly all actives have a fitted effect of over 65% in size
Target sequence (P53350 whole entry, looked up, the tested form may be a part): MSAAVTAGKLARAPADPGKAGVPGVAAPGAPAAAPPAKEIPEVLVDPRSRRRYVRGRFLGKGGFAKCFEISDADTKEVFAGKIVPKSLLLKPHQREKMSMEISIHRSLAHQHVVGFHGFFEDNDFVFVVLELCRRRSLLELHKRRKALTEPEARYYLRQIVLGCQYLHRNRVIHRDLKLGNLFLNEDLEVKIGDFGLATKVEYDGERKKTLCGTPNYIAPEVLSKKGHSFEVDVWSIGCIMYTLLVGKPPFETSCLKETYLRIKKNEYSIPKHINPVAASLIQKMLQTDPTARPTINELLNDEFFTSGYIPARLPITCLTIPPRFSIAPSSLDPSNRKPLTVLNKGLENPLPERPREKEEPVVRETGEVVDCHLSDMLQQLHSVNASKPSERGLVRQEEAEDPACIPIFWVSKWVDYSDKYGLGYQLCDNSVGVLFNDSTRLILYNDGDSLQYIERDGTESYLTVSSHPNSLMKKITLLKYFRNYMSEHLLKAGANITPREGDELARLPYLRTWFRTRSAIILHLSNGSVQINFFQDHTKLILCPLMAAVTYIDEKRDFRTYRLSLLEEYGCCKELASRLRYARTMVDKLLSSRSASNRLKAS
TDP1 block = TDP1 (human) enzyme inhibition. Q9NUW8. recombinant TDP1, AlphaScreen DNA substrate cleavage. Potency, µM (titrated, usually from 130 µM), without a hit: top-dose activity change, negative = inhibition, usual class: inhibitors. 350,000 tested, 0.28% active. AID 485290; further: nearly all actives have a fitted effect of over 40% in size
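AlphaScreen read-out: signal falls as enzyme removes the 3' tyrosine-FITC from a 5'-biotinylated DNA oligo (15 nM, 5 min, RT). Enzyme was E. coli-made recombinant Tdp1 at 1 nM, exposed to compound for 15 min beforehand; beads 10 ug/ml, 10 min.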
KAT2A inh = GCN5L2 (KAT2A) acetyltransferase inhibition | Q92830 | GCN5L2 HAT assay, ThioGlo1 CoA-SH fluorescence | Potency, µM (series often up to 58.9 µM), without a hit: top-dose activity change, negative = inhibition, usual class: inhibitors | 390,000 tested, 0.21% active
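ThioGlo1-coupled HAT assay: 20nM GCN5L2, 70uM acetyl-CoA, 75uM H3(1-25) peptide, pH 7.5. Fluorescence read at 340/540nm at start and after 20 min at room temperature.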
TDP1 cell CPT = growth inhibition of DT40 Tdp1-/-;hTDP1 cells with camptothecin (screen for TDP1 inhibitors); Potency, µM (highest dose often 46.2 µM), for inactives: at the top dose activity change, negative = growth inhibition, hits mostly inhibitors; chicken DT40 Tdp1-/-;hTDP1 cells + 20 nM CPT, ATP luminescence, 48 h; 420,000 tested, 12% active; AID 686979; further: nearly all actives have a fitted effect of over 55% in size
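Chicken DT40 Tdp1-/- cells stably complemented with human TDP1 were seeded at 400 cells/well in medium containing 20 nM camptothecin, exposed to pin-transferred compounds, and grown at 37 °C for at least 48 hr. Viability was read as ATP luminescence.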
VDR inh = vitamin D3 receptor (human) inhibition | 400,000 tested, 0.93% active | P11473 | Potency, µM, inactives show max response, negative = inhibition, hits mostly inhibitors | VDR-SRC2-3 peptide fluorescence polarization, 2 h
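FP read-out; VDR + SRC2-3 coactivator peptide; 23 nl compound by pintool; 2 h RT incubation; reagents held at 4 deg C, protected from light.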
An asterisk follows results filed as active; [ ] = remark or other dose. Sampled rows, rich in hits. Any-hit rate of the full collection: about 18%. The call rests on the fitted dose curve; in most records, active means well fitted curve in the direction sought with a large enough effect; inconclusive means small, poorly fitted or top-dose-only effect, or another doubt; inactive means no such curve, though single readings can be large; an effect the other way counts as inactive or inconclusive. On the % scale 0 is the no-effect control and ±100 the full control effect; potency means the concentration at half of the fitted maximal effect.

For CCOC(=O)c1ccccc1NC(=O)N1CCc2c(sc(C)c2CC)C1c1ccccc1 (centres undefined) the results were TDP1 cell noCPT 16.4µM*, TDP1 block 3.8%, KAT2A inh -6.5%, TDP1 cell CPT inconclusive and VDR inh 12.9%.
Screening Cc1c(CCOC(=O)C23CC4CC(CC(C4)C2)C3)sc[n+]1Cc1ccccc1 returned TDP1 cell noCPT 10.3µM*, PLK1 PBD inh 0.9%, TDP1 block -2.7%, KAT2A inh -1.4%, TDP1 cell CPT inconclusive and VDR inh -21.6%.
For O=C(CSc1nccn1Cc1ccco1)Nc1ccccc1 the results were TDP1 cell noCPT inconclusive, PLK1 PBD inh -14.1%, TDP1 block 0.7%, KAT2A inh -16.3%, TDP1 cell CPT inconclusive and VDR inh -26.5%.
`COc1ccc(-c2nc3ccc(Br)cn3c2Cc2ccccc2C(F)(F)F)cc1OC` gave TDP1 cell noCPT inconclusive, PLK1 PBD inh 9.3% and TDP1 cell CPT inconclusive.
Screening CCOC(=O)[C@]12CCC=C1N(Cc1ccccc1)C(=O)[C@H](CC(=O)NCc1ccc(OC)c(OC)c1)C2 returned TDP1 cell noCPT inconclusive, PLK1 PBD inh -10.3% and TDP1 cell CPT inconclusive.
C=CCn1c(CCc2cc(C(C)(C)C)c(O)c(C(C)(C)C)c2)n[nH]c1=S was read as TDP1 cell noCPT inconclusive, PLK1 PBD inh -19.1%, TDP1 block 7.0%, KAT2A inh -12.7%, TDP1 cell CPT inconclusive and VDR inh -5.6%.
Screening Cn1cccc1C(=O)N1CCC[C@@]2(CCN(C(=O)Nc3cccc(C#N)c3)C2)C1 returned TDP1 cell noCPT -15.9%, KAT2A inh -9.5%, TDP1 cell CPT -4.6% and VDR inh -1.5%.
For O=S(=O)(c1cccc(C(F)(F)F)c1)N1CCN(S(=O)(=O)c2ccc3c(c2)OCCO3)CC1 the results were TDP1 block -0.1%, KAT2A inh 2.7% and VDR inh 13.5%.
`COc1cccc(CN2C(=O)C3(SCC(=O)N3c3ccc(F)cc3)c3ccccc32)c1` (centres undefined) gave TDP1 block 5.6%, KAT2A inh -19.6% and VDR inh -4.0%.
`O=C1NC2c3ccccc3CC2O1` (centres undefined) gave TDP1 cell noCPT 27.3%, PLK1 PBD inh 9.9%, KAT2A inh -4.9%, TDP1 cell CPT 0.1% and VDR inh -16.9%.
Cc1cc(C(=O)COC(=O)c2ccc3c(c2)NC(=O)CS3)c(C)n1CC1CCCO1 (centres undefined) was read as TDP1 cell noCPT 16.4µM*, PLK1 PBD inh inconclusive, TDP1 block 5.3%, KAT2A inh -6.7%, TDP1 cell CPT inconclusive and VDR inh -18.1%.
Screening CCCC(=O)c1ccc(N2CCN(C(=O)c3ccccc3Br)CC2)c(F)c1 returned TDP1 cell noCPT 13µM*, PLK1 PBD inh -1.5%, TDP1 block -2.1%, KAT2A inh 3.1%, TDP1 cell CPT 18.4µM* and VDR inh 1.3%.
CCN1C(=NCc2cccc(Cl)c2)N[C@@H](c2cccc(F)c2)C(C(=O)OC)=C1C was read as TDP1 cell noCPT 18.4µM*, PLK1 PBD inh -8.4%, KAT2A inh -0.2%, TDP1 cell CPT inconclusive and VDR inh -4.9%.
CC[N+]1(C)CCC(O)(c2ccc(OC)cc2)C(C(=O)c2ccc(OC)cc2)C1 (centres undefined) was read as TDP1 cell noCPT 0.92µM*, PLK1 PBD inh 6.7µM*, TDP1 cell CPT 0.651µM* and VDR inh inconclusive.
COc1cc(/C=C2\SC(=S)N(CCC(=O)Nc3cccc(O)c3)C2=O)cc(OC)c1OC was read as TDP1 cell noCPT 16.4µM*, PLK1 PBD inh inconclusive, KAT2A inh -7.4%, TDP1 cell CPT inconclusive and VDR inh -7.1%.
For CCOCCCN1CN(Cc2ccccc2)CNC1=S the results were TDP1 cell noCPT 6.1%, PLK1 PBD inh -9.3%, TDP1 block -1.4%, KAT2A inh 38.1%, TDP1 cell CPT 7.5% and VDR inh 2.6%.
`COc1ccc(CCNC(=O)C(=O)NCc2ccc(Cl)cc2)cc1OC` gave TDP1 cell noCPT 5.1%, PLK1 PBD inh -5.6%, TDP1 block 1.2%, KAT2A inh -6.7%, TDP1 cell CPT 0.4% and VDR inh -26.6%.
`COc1ccc(Br)cc1/C=C/C(=O)Nc1c(C)cccc1C` gave TDP1 cell noCPT 23.1µM*, PLK1 PBD inh -1.7%, TDP1 block 5.9%, KAT2A inh -0.3%, TDP1 cell CPT inconclusive and VDR inh 3.5%.
For CC(C)CCCC(C)C1CC(=O)C2=C3CCC4CC(O)CCC4(C)C3CCC21C (centres undefined) the results were TDP1 block 9.6%, KAT2A inh -10.6% and VDR inh 4.8%.
`CC(C)n1c(=O)nc(-c2ccccc2)c2cc3c(cc21)OCO3` gave TDP1 cell noCPT inconclusive, PLK1 PBD inh -13.6% and TDP1 cell CPT 1.9%.
CCCOc1ccc2cc(-c3ccccn3)c(=O)oc2c1 was read as TDP1 cell noCPT 16.4µM*, PLK1 PBD inh -13.9%, TDP1 block 0.6%, KAT2A inh -9.8%, TDP1 cell CPT inconclusive and VDR inh 10.2%.
Cc1nc(N2CCOCC2)c2c(C)c(C(=O)Nc3ccc(F)cc3Cl)sc2n1 was read as TDP1 cell noCPT 0.6%, PLK1 PBD inh -1.2%, TDP1 block -5.3%, KAT2A inh 0.5%, TDP1 cell CPT -8.9% and VDR inh -23.1%.
O=C1CCCCCC[C@@H](O)[C@H](O)C[C@H](c2ccccc2)O1 was read as TDP1 cell noCPT -28.0%, PLK1 PBD inh -2.3% and TDP1 cell CPT -10.8%.
Screening O=C(c1ccc(F)cc1F)N1CCCN(c2nc(-c3ccccc3)ns2)CC1 returned TDP1 cell noCPT inconclusive, PLK1 PBD inh -7.1%, TDP1 block 6.5%, KAT2A inh -2.0%, TDP1 cell CPT inconclusive and VDR inh 7.1%.
`CC(/C=C/c1ccccc1)=N\Nc1nc(C)cc(C)n1` gave TDP1 cell noCPT 5.17µM*, PLK1 PBD inh 3.8%, TDP1 block -2.6%, KAT2A inh -6.8%, TDP1 cell CPT 4.61µM* and VDR inh -7.6%.
COc1ccc(Br)cc1CNC(=O)c1ccc2c(c1)nc1n2CCCCC1 was read as TDP1 cell noCPT 16.4µM*, TDP1 block 2.7%, KAT2A inh -7.4%, TDP1 cell CPT inconclusive and VDR inh -1.8%.
CCc1ccc2[nH]c(=O)c(CN(CCN(C)C)C(=S)NCc3ccco3)cc2c1 was read as TDP1 cell noCPT inconclusive, PLK1 PBD inh -8.7%, TDP1 block 11.9%, KAT2A inh -13.9%, TDP1 cell CPT inconclusive and VDR inh 2.4%.
